Test results published in PubChem BioAssay.
Active and inactive are the calls of the source. No rule for the calls is given here.

Test system: Aerobactin synthetase IucA (Klebsiella pneumoniae hvKP1)
Experiment: Biochemical IucA enzyme inhibition primary screen of the Spectrum library (AID 1346200);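 also: 100% = wells without compound and 0% = wells lacking enzyme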
Conditions: malachite green pyrophosphate, A620, at 8 µM, active compounds read low

SMILES | activity remaining
CCCOc1ccc(C(=O)OCCN(CC)CC)cc1N | 109% (inactive)
Cc1[nH]ccc2c1[nH]c1cc(=O)ccc12 | 118% (inactive)
CO[C@H]1/C=C/O[C@@]2(C)Oc3c(C)c(O)c4c(O)c(c(C=NN5CCN(C)CC5)c(O)c4c3C2=O)NC(=O)/C(C)=C\C=C\C(C)[C@H](O)[C@@H](C)[C@@H](O)[C@@H](C)[C@@H](OC(C)=O)[C@@H]1C (some centres undefined) | 98.4% (inactive)
C#C[C@]1(O)CCC2C3CCc4cc(O)ccc4C3CC[C@@]21C (some centres undefined) | 105% (inactive)
CC(=O)Oc1ccccc1C(=O)Oc1ccccc1C(=O)O | 97.5% (inactive)
O=c1c2ccccc2oc2ccc(O)cc12 | 122% (inactive)
NC(N)=NS(=O)(=O)c1ccc(N)cc1 | 98.6% (inactive)
CC(=O)C1CC[C@H]2C3CC[C@H]4C[C@H](O)CC[C@]4(C)C3CC[C@]12C (some centres undefined) | 93.6% (inactive)
CC1(C)C=CC(=O)[C@@]2(C)C1CC(=O)[C@]1(C)C2CC[C@@]2(C)[C@H](c3ccoc3)OC(=O)C3OC321 (some centres undefined) | 123% (inactive)
NC(N)=NCCC[C@@H](NC(=O)[C@@H](N)Cc1ccc(O)cc1)C(=O)O | 110% (inactive)
CC(=O)Oc1c(C)c(C)c2c(c1C)CCC(C)(CCCC(C)CCCC(C)CCCC(C)C)O2 (centres undefined) | 96.6% (inactive)
CC(=O)OC1CCC2C3CCc4cc(O)ccc4C3CCC12C (centres undefined) | 123% (inactive)
CC(C)(C)NC[C@H](O)c1ccc(O)c(CO)c1 | 112% (inactive)
CC(=O)OC[C@H]1O[C@@H](Oc2cc(OC(C)=O)c3c(=O)cc(-c4ccc(OC(C)=O)cc4)oc3c2)[C@H](OC(C)=O)[C@@H](OC(C)=O)[C@@H]1OC(C)=O | 92.5% (inactive)
COc1ccc(C[C@H](N)C(=O)N[C@@H]2[C@@H](CO)OC(n3cnc4c(N(C)C)ncnc43)[C@@H]2O)cc1 (some centres undefined) | 87.5% (inactive)
CC(C)c1c(O)ccc2c1CCC1[C@@](C)(C=O)CCC[C@]21C (some centres undefined) | 99.8% (inactive)
CN1CCOC(c2ccccc2)c2ccccc2C1 (centres undefined) | 110% (inactive)
Nc1c(Br)cc(Br)cc1CNC1CCC(O)CC1 (centres undefined) | 93.2% (inactive)
COC(=O)/C(=C1\OC(=O)C(c2ccccc2)C1=O)c1ccccc1 (centres undefined) | 106% (inactive)
COc1ccc(-c2coc3c(O)c(OC)ccc3c2=O)cc1 | 115% (inactive)

SMILES | activity remaining
C=CC(C1=CC(=O)C=CC1=O)c1ccccc1 (centres undefined) | 119% (inactive)
C=C(C)C1(O)OC(=O)C=C1OC (centres undefined) | 124% (inactive)
C[C@@H]1CC2C3C[C@H](F)C4=CC(=O)C=C[C@]4(C)[C@@]3(F)[C@@H](O)C[C@]2(C)[C@@]1(O)C(=O)CO (some centres undefined) | 113% (inactive)
CNS(=O)(=O)Cc1ccc2[nH]cc(CCN(C)C)c2c1 | 115% (inactive)
Cc1ccc(O)cc1 | 102% (inactive)
C[n+]1ccccc1/C=N/O | 117% (inactive)
C=CC1=C(C)/C(=C/c2[nH]c(Cc3[nH]c(/C=C4\NC(=O)C(C)=C4C=C)c(C)c3CCC(=O)O)c(CCC(=O)O)c2C)NC1=O | 112% (inactive)
CC1=C(CCC(=O)O)c2cc3nc(cc4[nH]c(cc5[nH]c(cc1n2)c(C)c5C(C)O)c(C)c4C(C)O)C(C)=C3CCC(=O)O (centres undefined) | 107% (inactive)
O=C(CCCCCCCCCCCCC1CCCC1)Nc1ccc(S(=O)(=O)c2ccc(NC(=O)CCCCCCCCCCCCC3CCCC3)cc2)cc1 | 94.8% (inactive)
C=CCSCC1Nc2cc(Cl)c(S(N)(=O)=O)cc2S(=O)(=O)N1 (centres undefined) | 91.6% (inactive)
COc1cc(O)c(C(=O)O)c(O)c1 | 102% (inactive)
O=C(/C=C/c1ccccc1)c1ccc(O)cc1O | 96.4% (inactive)
CC(=O)O[C@H]1C[C@@]2(C)[C@@H](C[C@@H](O)C3[C@]2(C)CC[C@H]2[C@H](C)[C@H](O)CC[C@]32C)/C1=C(/CCC=C(C)C)C(=O)O (some centres undefined) | 110% (inactive)
CC1(C)OC(=O)NC1=O | 115% (inactive)
NC(C(=O)O)C(O)C(=O)O (centres undefined) | 97.5% (inactive)
C=C1c2c(Cl)ccc(O)c2C(O)=C2C(=O)[C@]3(O)C(O)=C(C(N)=O)C(=O)[C@@H](N(C)C)[C@@H]3[C@@H](O)[C@H]12 | 109% (inactive)
Nc1ccc(S(=O)(=O)c2ccc(N)cc2)cc1 | 109% (inactive)
Cc1cc(-c2ccccc2)nnc1NCCN1CCOCC1 | 110% (inactive)
Nc1ccccc1C(=O)CC(N)C(=O)O (centres undefined) | 118% (inactive)
